Shown is part of a subset that was picked to be rich in hits.
Pf apPOL inh: Pf-apPOL DNA polymerase inhibition. Recombinant Pf-apPOL, molecular beacon fluorescence, 1.5 h. inhibition, % at 10 µM. 210,000 compounds, 0.25% hits. AID 1794808
mHTT CaM bind: inhibitors of human mutant huntingtin-calmodulin interaction; AlphaScreen His-mHTT/GST-CaM binding, luminescence; inhibition, % at 15 µM; 190,000 compounds, 3.6% hits;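 note: 0% = both proteins with DMSO and 100% = one protein alone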
Numbers without * were called inactive; . = no result given; ! = a repeat was not active. Cut-off read from the data, not from the text of the source: active = inhibition above about 50%; inactive = the rest.

SMILES	Pf apPOL inh	mHTT CaM bind
CC(C)C1C(=O)N(Cc2cn(Cc3ccco3)nn2)CCS(=O)(=O)N1Cc1ccc(-c2ccncc2)cc1 (stereo unspecified)	0	23
COc1cc(/C=C2\SC(=O)N(c3ccccc3)C2=O)cc(Br)c1O	-6	8
Cc1ccc(Cn2cc(CCC(=O)NCc3ccccn3)c3ccccc32)cc1	-18	78*
CC(C)(C)n1nc2c(c1NC(=O)c1ccc(Cl)c([N+](=O)[O-])c1)CSC2	-4	35
COc1ccc(/C=C2\C=C(c3ccccc3)N(c3cccnc3)C2=O)cc1Br	-3	53*
CSc1ccc(C2Nc3ccc4ncccc4c3C3=C2C(=O)CCC3)cc1 (stereo unspecified)	0	23
Cc1ccc2ccc(C(Nc3ccccn3)c3ccccc3Cl)c(O)c2n1 (stereo unspecified)	3	64*
N#CC1=CN(c2ccccc2Cl)c2cc(Cl)ccc2S1(=O)=O	0	-10
CC(C)N1C(=O)C(C)(C(=O)Nc2ccc(F)c(Cl)c2)Oc2cccnc21 (stereo unspecified)	-5	100*
O=C(O)c1ccc([N+](=O)[O-])c2c1NC(c1ccccc1)C1CC=CC21 (stereo unspecified)	-7	80*!
CCc1onc(C)c1C1CCCN1Cc1ccc(C)s1 (stereo unspecified)	-3	-33
COc1cc(/C=C2\C(=O)ON=C2C)cc(Br)c1OCc1ccc(F)cc1	8	46
Cc1nc2c(C(=O)NCc3ccc(F)cc3)cnn2c(C)c1Cc1ccccc1	-7	19
CCOC(=O)c1c(C)oc2c1c(C=NCCC1=CCCCC1)c(O)c1ccccc12	0	15
O=C(Cc1csc(NC(=O)c2ccco2)n1)NCc1cccs1	3	-4
COc1ccc(C)cc1NC(=O)c1cc(C)n(CCN(C)C)c1C	3	51*
CCCC(=O)N1CCc2c(c(COCc3ccc(C)cc3)nn2C)C1	-6	3
OCCN1CCN(C2C3CC4CC(C3)CC2C4)CC1 (stereo unspecified)	62*	1
CCn1c(=O)c2c(ncn2CC)n(-c2ccc(C(C)C)cc2)c1=O	-1	3
CC1(C)C2CCC1(C)C(OCC(O)CN1CCN(c3cccc(C(F)(F)F)c3)CC1)C2 (stereo unspecified)	-5	93*
Cc1ccc(-c2c(C(=O)O)oc(=O)c3ccccc23)cc1	-5	-8
Cc1csc(NC(=O)CSc2nnc(NC(=O)c3ccc4c(c3)OCO4)s2)n1	-1	-4
COc1cccc(C2CC(c3cc(C)ccc3C)=NN2C(=O)CN2CCCCC2)c1 (stereo unspecified)	-7	67*
COc1cccc(NC(=O)N2CC(c3nc(Cc4ccccc4)no3)C2)c1OC	-1	7
c1ccc(CNCc2cnc[nH]2)cc1	-8	94*
SMILES	Pf apPOL inh	mHTT CaM bind
O=C(NCc1ccco1)c1ccc(NC(=O)N2CC3CCCN3c3ccccc32)cc1 (stereo unspecified)	1	15
COc1ccc(C2=NN(CC(=O)NCc3ccccn3)C(=O)CC2)cc1	-17	25
Cc1nc2ccccn2c(=O)c1NC(=O)Nc1ccc(F)c(Cl)c1	-5	-16
O=C1CSC(=O)N1CC(O)Cn1c2ccc(Br)cc2c2cc(Br)ccc21 (stereo unspecified)	.	27
CSc1cccc(NC(=O)CN2CCC3(CC2)N=C(c2cccc(C)c2)C(=O)N3)c1	5	70*
COc1cccc(C2c3sc(=O)[nH]c3SC3C4CCC(C4)C23)c1O (stereo unspecified)	-6	49
O=C(NCCc1ccco1)c1ccc2c(c1)NC(=O)C1CCCCN21 (stereo unspecified)	1	44
CC(C)n1c(C2CCN(S(=O)(=O)c3ccccc3)C2)nc2ccncc21 (stereo unspecified)	-9	0
COc1ccc(C(O)CN2CCN(c3ccccn3)CC2)cc1OC (stereo unspecified)	-3	-6
CC(=O)NC(c1ccc(Cl)cc1)c1cc([N+](=O)[O-])c2cccnc2c1O (stereo unspecified)	-47	100*
Cc1ccccc1C(=O)N1CCCC(c2ccnc(-c3ccc(F)cc3)n2)C1 (stereo unspecified)	0	73*
COc1cc(C=Nc2ccc(NC(C)=O)cc2)cc(OC)c1OC	2	-1
CC(C)NC(=O)c1cncc(-c2ccc(F)cc2F)c1	63*	6
COc1cc(OC)c2ccc(=O)oc2c1C(CCN1CCOCC1)c1ccc(N(C)C)cc1 (stereo unspecified)	-8	47
CC=C(C(=CC)c1ccccc1)c1ccccc1	4	.
Cc1cccc2nc(CSc3ncc(C#N)c(N)n3)cc(=O)n12	5	10
COc1ccccc1C=C1Oc2c(ccc3c2CN(CCN2CCOCC2)CO3)C1=O	-24	57*
Cn1c(SCC(=O)c2ccc(O)cc2)nnc1-c1ccco1	-3	-1
CC(C)Sc1ccc(Cc2nnc(NC(=O)Cc3ccc(F)cc3)o2)cc1	-21	-18
CN(C)C(=O)c1cccc2c1NC(c1ccc(Br)cc1)C1CC=CC21 (stereo unspecified)	-38	64*
CSC1=NSC2=NC(=O)/C(=C\c3ccc(Cl)cc3)C(=N)N12	1	4
O=C(c1cc2ccccc2[nH]1)N1CCC2(C1)NC(=O)N(Cc1ccc(Cl)cc1)C2=O (stereo unspecified)	1	9
COc1cc(OC)c(OC)cc1CN1CCc2nc(N3CCC(C)CC3)ncc2C1	-6	10
COCCc1nc(C2CCCN(Cc3ccccn3)C2)n[nH]1 (stereo unspecified)	-22	89*
COc1ccc(C(=O)Nc2nnc(C3CC(=O)N(c4ccccc4)C3)o2)cc1OC (stereo unspecified)	-2	61*
SMILES	Pf apPOL inh	mHTT CaM bind
CCOC(=O)CCCN1C(=O)C(=Cc2ccc3c(c2)OCO3)SC1=S	-6	14
Cc1ccc2[nH]c3c(c2c1)CCCC3NCCCOc1ccccc1 (stereo unspecified)	9	100*
COc1cccc(CNC(=O)CN(C)S(=O)(=O)c2ccc3[nH]c4c(c3c2)CCCC4)c1	-2	36
CC1CCN(Cc2cc(Cn3ccnc3)c3cccnc3c2O)CC1	5	100*
O=C(Cc1ccc([N+](=O)[O-])cc1)NCc1ccc2[nH]c3c(c2c1)CCCC3	28	31
Cc1ccc(OCC(=O)Nc2ccc(O)cc2C(=O)O)c(C)c1	-1	-2
Cn1c2ccc(Br)cc2c2nnc(SCN3C(=O)c4ccccc4C3=O)nc21	-3	-2
COc1ccc(C(NC(C)=O)c2ccc3cccnc3c2O)cc1 (stereo unspecified)	4	100*
O=c1cc(O)c2sc(Nc3ccc(F)cc3)nc2[nH]1	4	20
COCOCCn1cc(CN2CCS(=O)(=O)N(Cc3ccc(-c4ccccc4)cc3)C(C(C)C)C2=O)nn1 (stereo unspecified)	-22	54*
Cc1sc2cc(C(=O)N3CCC(C)CC3)[nH]c2c1CN1CCOCC1	-7	69*
Cc1ccc(Nc2cc(C)nc(-c3ccccc3O)n2)cc1	-5	-18
O=C(OC1Cc2c(O)cc(O)cc2OC1c1cc(O)c(O)c(O)c1)c1cc(O)c(O)c(O)c1 (stereo unspecified)	54*	.

Compound activity: PubChem, University of Kansas High Throughput Screening Laboratory
